Measured values published in the supplement of paper PMC10981050.
“And” between values parts separate entries of the source, which are not always exact repeats. Equal entries are not always repeated. Structures can show the parent of a compound that is named as a salt.

Key:
Assay in all cases: cell viability relative to vehicle control; higher = less cytotoxic
Settings in all cases: 10 µM
[1] = test system: K562
Method in brief: (§1)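 Four leukaemia lines, as CRISPR-edited mutant clones and isogenic wild-type clones, were tested against Selleck bioactive, kinase and epigenetic probe libraries after removal of identity-inconsistent compounds. Cells were exposed to a single 10 µM dose for 48 h, and CellTiter-Glo luminescence was then read. Viability was calculated relative to the on-plate vehicle control.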

[2] = test system: MARIMO
Method in brief: as §1

[3] = test system: MOLM14
Method in brief: as §1

[4] = test system: OCI-AML2
Method in brief: as §1

Structure (SMILES)	cell viability ([1]; SRSF2 genotype: SRSF2 P95H/wt)	cell viability ([1]; SRSF2 genotype: SRSF2 wt/wt)	cell viability ([2]; SRSF2 genotype: SRSF2 P95H/wt)	cell viability ([2]; SRSF2 genotype: SRSF2 wt/wt)	cell viability ([3]; SRSF2 genotype: SRSF2 P95H/wt)	cell viability ([3]; SRSF2 genotype: SRSF2 wt/wt)	cell viability ([4]; SRSF2 genotype: P95H/wt)	cell viability ([4]; SRSF2 genotype: wt/wt)
Cn1nnc2c(C(N)=O)ncn2c1=O [Temozolomide]	99.9% and 108%	101%	94.5%	94.2%	86%	99.2%	94.9%	96.6%
C[C@H](NC(=O)c1c(N)nn2cccnc12)c1cc2cccc(C#Cc3cnn(C)c3)c2c(=O)n1-c1ccccc1	88.3% and 88.5%	94.3%	71%	63.4%	54.3%	57.1%	32.2%	41.6%
O=C(COc1ccc(Cl)cc1)NC1CCC(NC(=O)COc2ccc(Cl)cc2)CC1 (stereo not drawn) [ISRIB (trans-isomer)]	96.3% and 97.5%	100%	103%	102%	107%	98.7%	99.2%	95.9%
COCCOC(=O)C1=C(C)NC(C)=C(C(=O)OC(C)C)C1c1cccc([N+](=O)[O-])c1 (centres undefined) [Nimodipine (Nimotop)]	88.8% and 92.4%	99.3%	85.2%	92.7%	87.6%	99.4%	83.7%	88.4%
NC(=O)c1cccc2[nH]c(-c3ccc(C4CCCN4)cc3F)nc12 (centres undefined)	94.1% and 89.6%	80.1%	72.9%	80.5%	47.7%	33%	47.9%	54.3%
CC(C)CCNc1ncccc1C(=O)N1CCN(Cc2ccccc2)CC1	103% and 100%	102%	93.8%	105%	96.9%	103%	103%	105%
O=C1Nc2ccc(CN3C(=O)CSC3=O)cc2/C1=C/c1cc(CN2CCOCC2)c[nH]1	98.7% and 100%	103%	97.1%	100%	92%	100%	97.6%	91%
CCOc1cc(C=O)ccc1OC(C)=O [Ethyl vanillin acetate]	103% and 99.2%	102%	105%	108%	96.4%	98.5%	98%	108%
Cc1cccc(CN2CCN(C(c3ccccc3)c3ccc(Cl)cc3)CC2)c1 (centres undefined) [Meclizine dihydrochloride]	87.7% and 94.2%	91.5%	92.2%	105%	86.2%	91.2%	86.4%	83.2%
COc1ccc(CCc2nc3cc(-c4c(C)noc4C)ccc3n2C[C@H](C)N2CCOCC2)cc1Cl	80.9% and 86.9%	73.8%	76.9%	70.5%	47.4%	42.5%	45.7%	60.6%
CC(O)COCC1OC2OC3C(COCC(C)O)OC(OC4C(COCC(C)O)OC(OC5C(COCC(C)O)OC(OC6C(COCC(C)O)OC(OC7C(COCC(C)O)OC(OC8C(COCC(C)O)OC(OC1C(O)C2O)C(O)C8O)C(O)C7O)C(O)C6O)C(O)C5O)C(O)C4O)C(O)C3O (centres undefined)	100% and 108%	109%	105%	112%	106%	108%	108%	95.8%
O=C(Nc1nccs1)C(c1cc(F)ccc1O)N1Cc2ccccc2C1=O (centres undefined)	103% and 94.9%	96.6%	94.6%	105%	98%	97.6%	93.9%	100%
COc1cc(C=CC=O)ccc1O [Ferulaldehyde]	102% and 97.5%	98.5%	97%	103%	89.6%	97.7%	95.6%	111%
CCCCCCC1CCC(=O)O1 (centres undefined)	96.5% and 97.2%	97.8%	97.3%	101%	103%	102%	96.3%	106%
CCCCOc1cc(C(=O)NCCN(CC)CC)c2ccccc2n1 [Dibucaine (Cinchocaine) HCl]	94.5% and 84%	85.3%	81.8%	91.5%	86.2%	91.7%	93.2%	86.1%
COc1cc2nc(N3CCN(C(=O)C4CCCO4)CC3)nc(N)c2cc1OC (centres undefined) [Terazosin HCl Dihydrate]	101% and 95.7%	97%	101%	105%	99.1%	96.2%	94.8%	103%
Cc1ccc(NC(=O)c2ccc(CN3CC[C@H](N(C)C)C3)c(C(F)(F)F)c2)cc1Nc1nccc(-c2cncnc2)n1 [Bafetinib (INNO-406)]	1.12% and 1.27%	4.57%	54.6%	43.2%	49.9%	49%	23.6%	30.4%
O=c1[nH]cnc2c1ncn2[C@H]1C[C@H](O)[C@@H](CO)O1 [2'-Deoxyinosine]	120% and 113%	116%	104%	107%	105%	118%	103%	111%
